Where a name gives a salt, the structure may show the parent alone.

The assay deals with LASCPC-01. The assay is described as follows: cell viability relative to DMSO control (fraction); higher = less growth inhibition (more viable cells). The conditions noted are these: 2 µM; 72 h. As to the method: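 High-throughput single-dose screen in the LASCPC-01 NEPC cell line in 384-well plates. Cells were treated with each compound at 2 µM for 72 h, and viability was read by CellTiter-Glo luminescence. Values are normalised to the DMSO control (compound/DMSO) from three replicates; only the 5-HT-related subset of the 7315-compound library is given.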
In turn, `NCCc1c[nH]c2ccc(O)cc12` [Serotonin HCl] displayed a cell viability of 0.977.

(Values after the supplement of paper PMC10042075.)
